First the molecules themselves.
B1: ENSMUSG00000004113.145|Cacna1b (ssRNA)
RNA: GGGAGUUCUACAGUCCGACGAUCGCUUCGAUAUCCGCAUGCUAAAAUAGCACAUGUAUGUAGAGAUGCGCUCAAGGGCCUGCCUUUCACCUACACUGUCACCAUAACAGGGACCAAAUCUGGAGGAUGUCCUUGCUGUUGAUUCUGGUUUUCAGUCACAACACUUUCACUGUUUGUCAUUUCUAUGUAGUUGAUCUAGAAAAAGCAGAAAUCAAAACAGGAAAGGAAAUGUUUGUGUAACUUUAAAAAAAAAGUCAACAUGUAGGAAGGUCUCCAUUUUGCAUUGUUUCUGUGUCUUGUAUGCCUCUUGCGGUCGCACUAGUGUGGAAUUCUCGGGUGUCAAGG
B2: ENSMUSG00000031028.502|Tub|9:15;46:52 (ssRNA)
RNA: GGGAGUUCUACAGUCCGACGAUCGCUUCGAUAUCCGCAUGCUACAAGUAAGCACACACCCUCUGGGAAGACAGGAGUCGGAAGCCAAGCACACACGCAACAGUCUGGAAGAGAGCUUUUGGUAAUCAUACCGUCUUCAGUGACAAGGCAACAAUGCUGUAAAGUGGGUUUGUUUGGUUUUGUUUUUUCUUUCUCUUUUAUGGAAAUGGCAGGUCUAUUUGCCUCAAACGUUAUGUAGAAGUAGUUCUAAGUUUAACAAGCAAUAGAGAUGACUGCUUAGCUAGGAUCUGCAGGGAGCUCUGCUCUCUUGCGGUCGCACUAGUGUGGAAUUCUCGGGUGUCAAGG
B3: ENSMUSG00000031028.254|Tub|5:10 (ssRNA)
RNA: GGGAGUUCUACAGUCCGACGAUCGCUUCGAUAUCCGCAUGCUAUGCCACACACCCAUCUGUGAGAAGCUUCUUGGAGCUGAGACACCAGAGGGAAGCAAAGAGCAUUUAGACAUUGCUUUUUGCUUUGAAAUAGAUAUGUUUGGAAACGCUAAGUAGAAGUUUAAAAAGUAGAGUCAUGUAGAGUCAUGCUUUGAAUAUGUGGGUCAUGCUUUAGAUAUGAAGAGGCUAUGCAGGUAAGGAGGCUGGAUUGAUGUAAAUGGAAGUAGUACUUUAAGAAAGCUCUAGAUUUCCCAGGUUGGACACUCUUGCGGUCGCACUAGUGUGGAAUUCUCGGGUGUCAAGG
B4: ENSMUSG00000090935.680|Synj2bp|248:252 (ssRNA)
RNA: GGGAGUUCUACAGUCCGACGAUCGCUUCGAUAUCCGCAUGCUAUUGAGAUUCACCACUGUCAGGAGCUCUCUCUCUCUGCUUAGAAUCAUCCAGACAGCGGGCUGGUCAGCCCACAUUAAAUAAGAACAUGUGGGACUAGAAUUCAGUCAACAAUGACAUGUUUCAUCAGGUGGUUAAAAUGUACAGAUUCUGUUGGAAAUGUUCCAUGGUAUUUCAAUAGCCAGAAUGAAGAACUGGGCUAAGUCCAGAGCUCUGCUCUCUGAGCAUCUGCCCCAGAUACAGAGGCAGACAUACAAGUGGAACUCUUGCGGUCGCACUAGUGUGGAAUUCUCGGGUGUCAAGG
B5: ENSMUSG00000031028.418|Tub|70:74;204:208;210:222;228:242 (ssRNA)
RNA: GGGAGUUCUACAGUCCGACGAUCGCUUCGAUAUCCGCAUGCUAGCAAAUUGGUGAGAAGAGCAGCCUAGUCUGUAAGAGUGCAGGGCAGCUGGAACCUUAGGCAGCUCCUCUCAUACCUACCGGCUCCACACCCUAACACUCUCCACCCUCUGCUCCAAACCAGUUCUUCUGCAGAGUGGUGAUGUUAGCUUCCCCAGCUCCUCUCCAAGUCUAGCUUUUUCUGUCCUUCUGGCUCCAAGGUGCUCACACACACACACACACACACUGUCACACACACACACACACGAGGAAAGGGCAAUCUGCUCUUGCGGUCGCACUAGUGUGGAAUUCUCGGGUGUCAAGG
B6: ENSMUSG00000031028.419|Tub (ssRNA)
RNA: GGGAGUUCUACAGUCCGACGAUCGCUUCGAUAUCCGCAUGCUAUGGUGAGAAGAGCAGCCUAGUCUGUAAGAGUGCAGGGCAGCUGGAACCUUAGGCAGCUCCUCUGUAUGCUACCGGCUCCACACCCUAACACUCUCCACCCUCUGCUCCAAACCAGUUCUUCUGCAGAGUGGUGAUGUUAGCUUCCCCAGCUCCUCUCCAAGUCUAGCUUUUUCUGUCCUUCUGGCUCCAAGGUGCUCUGUGUCUGUGUGUGUGUGUCUGUCUGUGUGUGUGUGUGUCGAGGAAAGGGCAAUCUGCAAACACUCUUGCGGUCGCACUAGUGUGGAAUUCUCGGGUGUCAAGG
B7: ENSMUSG00000031028.420|Tub (ssRNA)
RNA: GGGAGUUCUACAGUCCGACGAUCGCUUCGAUAUCCGCAUGCUAGAAGAGCAGCCUAGUCUGUAAGAGUGCAGGGCAGCUGGAACCUUAGGCAGCUCCUCUGUAUGCUACCGGCUCCACACCCUAACACUCUCCACCCUCUGCUCCAAACCAGUUCUUCUGCAGAGUGGUGAUGUUAGCUUCCCCAGCUCCUCUCCAAGUCUAGCUUUUUCUGUCCUUCUGGCUCCAAGGUGCUCUGUGUCUGUGUGUGUGUGUCUGUCUGUGUGUGUGUGUGUCGAGGAAAGGGCAAUCUGCAAACAAUGAACCUCUUGCGGUCGCACUAGUGUGGAAUUCUCGGGUGUCAAGG
B8: ENSMUSG00000031028.419|Tub|64:68;198:202;204:216;222:236 (ssRNA)
RNA: GGGAGUUCUACAGUCCGACGAUCGCUUCGAUAUCCGCAUGCUAUGGUGAGAAGAGCAGCCUAGUCUGUAAGAGUGCAGGGCAGCUGGAACCUUAGGCAGCUCCUCUCAUACCUACCGGCUCCACACCCUAACACUCUCCACCCUCUGCUCCAAACCAGUUCUUCUGCAGAGUGGUGAUGUUAGCUUCCCCAGCUCCUCUCCAAGUCUAGCUUUUUCUGUCCUUCUGGCUCCAAGGUGCUCACACACACACACACACACACUGUCACACACACACACACACGAGGAAAGGGCAAUCUGCAAACACUCUUGCGGUCGCACUAGUGUGGAAUUCUCGGGUGUCAAGG
B9: ENSMUSG00000031028.416|Tub (ssRNA)
RNA: GGGAGUUCUACAGUCCGACGAUCGCUUCGAUAUCCGCAUGCUACUUGGCUGGGUAGCAAAUUGGUGAGAAGAGCAGCCUAGUCUGUAAGAGUGCAGGGCAGCUGGAACCUUAGGCAGCUCCUCUGUAUGCUACCGGCUCCACACCCUAACACUCUCCACCCUCUGCUCCAAACCAGUUCUUCUGCAGAGUGGUGAUGUUAGCUUCCCCAGCUCCUCUCCAAGUCUAGCUUUUUCUGUCCUUCUGGCUCCAAGGUGCUCUGUGUCUGUGUGUGUGUGUCUGUCUGUGUGUGUGUGUGUCGAGGACUCUUGCGGUCGCACUAGUGUGGAAUUCUCGGGUGUCAAGG
B10: ENSMUSG00000031028.409|Tub (ssRNA)
RNA: GGGAGUUCUACAGUCCGACGAUCGCUUCGAUAUCCGCAUGCUAACAGGAAGAUCCCUUACCCCUCAUCCCCUCUUCUUUUUGGUCCUUGGCUGGGUAGCAAAUUGGUGAGAAGAGCAGCCUAGUCUGUAAGAGUGCAGGGCAGCUGGAACCUUAGGCAGCUCCUCUGUAUGCUACCGGCUCCACACCCUAACACUCUCCACCCUCUGCUCCAAACCAGUUCUUCUGCAGAGUGGUGAUGUUAGCUUCCCCAGCUCCUCUCCAAGUCUAGCUUUUUCUGUCCUUCUGGCUCCAAGGUGCUCUGUCUCUUGCGGUCGCACUAGUGUGGAAUUCUCGGGUGUCAAGG
B11: ENSMUSG00000031028.418|Tub (ssRNA)
RNA: GGGAGUUCUACAGUCCGACGAUCGCUUCGAUAUCCGCAUGCUAGCAAAUUGGUGAGAAGAGCAGCCUAGUCUGUAAGAGUGCAGGGCAGCUGGAACCUUAGGCAGCUCCUCUGUAUGCUACCGGCUCCACACCCUAACACUCUCCACCCUCUGCUCCAAACCAGUUCUUCUGCAGAGUGGUGAUGUUAGCUUCCCCAGCUCCUCUCCAAGUCUAGCUUUUUCUGUCCUUCUGGCUCCAAGGUGCUCUGUGUCUGUGUGUGUGUGUCUGUCUGUGUGUGUGUGUGUCGAGGAAAGGGCAAUCUGCUCUUGCGGUCGCACUAGUGUGGAAUUCUCGGGUGUCAAGG
B12: ENSMUSG00000031028.421|Tub (ssRNA)
RNA: GGGAGUUCUACAGUCCGACGAUCGCUUCGAUAUCCGCAUGCUACAGCCUAGUCUGUAAGAGUGCAGGGCAGCUGGAACCUUAGGCAGCUCCUCUGUAUGCUACCGGCUCCACACCCUAACACUCUCCACCCUCUGCUCCAAACCAGUUCUUCUGCAGAGUGGUGAUGUUAGCUUCCCCAGCUCCUCUCCAAGUCUAGCUUUUUCUGUCCUUCUGGCUCCAAGGUGCUCUGUGUCUGUGUGUGUGUGUCUGUCUGUGUGUGUGUGUGUCGAGGAAAGGGCAAUCUGCAAACAAUGAACAGAAGUCUCUUGCGGUCGCACUAGUGUGGAAUUCUCGGGUGUCAAGG
B13: ENSMUSG00000031028.417|Tub (ssRNA)
RNA: GGGAGUUCUACAGUCCGACGAUCGCUUCGAUAUCCGCAUGCUAUGGGUAGCAAAUUGGUGAGAAGAGCAGCCUAGUCUGUAAGAGUGCAGGGCAGCUGGAACCUUAGGCAGCUCCUCUGUAUGCUACCGGCUCCACACCCUAACACUCUCCACCCUCUGCUCCAAACCAGUUCUUCUGCAGAGUGGUGAUGUUAGCUUCCCCAGCUCCUCUCCAAGUCUAGCUUUUUCUGUCCUUCUGGCUCCAAGGUGCUCUGUGUCUGUGUGUGUGUGUCUGUCUGUGUGUGUGUGUGUCGAGGAAAGGGCCUCUUGCGGUCGCACUAGUGUGGAAUUCUCGGGUGUCAAGG

The full ranking holds about 9,900 sequences; the median of “r (bound/input frequency ratio)” is about 0.7, and the highest 2% start at about 6.5. The full list was thinned out, with the highest values kept by preference.

TDP-43, sequence (Q13148 whole entry): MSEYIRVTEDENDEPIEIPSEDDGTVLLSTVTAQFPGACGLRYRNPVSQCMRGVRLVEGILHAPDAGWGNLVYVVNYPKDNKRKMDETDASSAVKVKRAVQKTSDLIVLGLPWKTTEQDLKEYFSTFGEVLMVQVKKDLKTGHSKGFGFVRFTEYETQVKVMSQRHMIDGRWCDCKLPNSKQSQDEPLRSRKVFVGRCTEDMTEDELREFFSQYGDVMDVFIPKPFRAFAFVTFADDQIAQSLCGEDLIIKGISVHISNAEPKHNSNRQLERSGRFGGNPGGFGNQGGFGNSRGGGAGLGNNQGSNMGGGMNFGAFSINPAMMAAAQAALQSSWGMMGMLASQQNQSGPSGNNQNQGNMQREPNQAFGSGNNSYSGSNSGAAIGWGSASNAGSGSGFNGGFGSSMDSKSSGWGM

The target of this assay is TDP-43 (Homo sapiens, UniProt Q13148 1-414). Description: RNA Bind-n-Seq with designed 260-mer pool; 25 mM Tris-HCl, 150 mM KCl, 3 mM MgCl2, BSA (printed 500 mg/mL), 20 units/mL SUPERase IN; pH not stated; 500 nM RNA pool, 1 h, 4 C; TDP-43 5, 50, 500 nM; high values mean tight binding. To be noted: protein: recombinant; tags: SBP (GST cleaved off with PreScission; pGEX-GST-SBP). The method in brief:
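Duplicate measurements used two independent batches of recombinant SBP-tagged TDP-43, which was captured on streptavidin beads at 5, 50 or 500 nM. The beads were incubated with 500 nM of an in vitro-transcribed 260-nt 3′ UTR oligo pool for 1 h at 4 °C in 25 mM Tris-HCl, 150 mM KCl, 3 mM MgCl2, BSA and SUPERase IN. After washing, biotin elution, reverse transcription, PCR amplification and sequencing, binding was expressed as R: each oligo's normalized read abundance in the bound sample over its abundance in input.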
As for B1, the binding signal is 0.241 R (bound/input frequency ratio).
Turning to B2, the binding signal was 0.277 R (bound/input frequency ratio).
In the case of B3 it was 1.12 R (bound/input frequency ratio).
In the case of B4 it was 0.197 R (bound/input frequency ratio); in that of B5, 3.24 R (bound/input frequency ratio); in that of B6, 5.95 R (bound/input frequency ratio).
For the molecule B7, the binding signal was 7.33 R (bound/input frequency ratio).
The same measure for B8: 3.42 R (bound/input frequency ratio); for B9: 6.14 R (bound/input frequency ratio); for B10: 0.927 R (bound/input frequency ratio).
In the case of B11 it was 7.04 R (bound/input frequency ratio).
In the case of B12 it was 5.82 R (bound/input frequency ratio).
B13: the binding signal was 6.83 R (bound/input frequency ratio).

For the origin of these results see article PMC12864922, “TDP-43 directly inhibits mRNA accumulation in neurites through modulation of mRNA stability”.
